In PubChem BioAssay (NCI):
This is part of a sample that, as a whole, favours compounds with a hit. Of some 83,000 tested, about 20% had one in any assay.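 Compound tested at a single concentration for 48 hours in 96-well plates; a percent growth value below 10 was scored as active.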 Unmarked numbers belong to inactive results. The source made the active and inactive calls.

Assays:
Assay in all cases: NCI-60 one-dose screen, 48 h (100 = growth as untreated, 0 = no growth, -100 = all killed)
Conditions in all cases: 10 µM unless noted
[1] = system: SR leukemia
[2] = system: OVCAR-8 ovarian
[3] = system: OVCAR-5 ovarian
[4] = system: SK-OV-3 ovarian
[5] = system: IGROV1 ovarian
[6] = system: OVCAR-3 ovarian
[7] = system: HS 578T breast
[8] = system: NCI/ADR-RES ovarian
[9] = system: T-47D breast
[10] = system: BT-549 breast
[11] = system: MDA-MB-435 melanoma
[12] = system: SW-620 colon
[13] = system: MCF7 breast
[14] = system: HCT-116 colon
[15] = system: HCC-2998 colon
[16] = system: KM12 colon
[17] = system: OVCAR-4 ovarian
[18] = system: RPMI-8226 leukemia

SMILES | growth [1] | growth [2] | growth [3] | growth [4] | growth [5] | growth [6] | growth [7] | growth [8] | growth [9] | growth [10] | growth [11] | growth [12] | growth [13] | growth [14] | growth [15] | growth [16] | growth [17] [%] | growth [18] [%]
COc1ccc(/C=C2\C=C(c3ccccc3)N(CCc3ccccc3)C2=O)cc1OC | -1.98% (active) | 25.9% | 67.2% | -30.3% (active) | 49% | 28% | 13.1% | 31.6% | 8% (active) | 80.1% | 36% | 56% | 34.4% | 32.8% | 73.3% | 64% |  | 
CCOC(=O)c1c2c(c(C)n1C)-c1nn(Cc3ccc(OC)cc3)cc1CC2 | 71.2% | 100% |  | 109% | 111% | 108% |  |  | 64.4% | 271% | 100% |  | 99.3% | 84.4% | 109% | 92.4% | 71.2 | 
O=C1Nc2ccccc2/C1=N/N=C/c1ccc(OC2OC(CO)C(O)C(O)C2O)cc1 (stereo not drawn) | 116% | 102% | 98.2% |  | 116% | 113% | 98.9% | 106% | 105% | 109% | 106% | 101% | 103% | 107% | 115% | 110% | 115 | 
Nc1c(C(=O)Nc2ccccc2)sc2nc3c(cc12)CCCCCC3 | 12.6% | 16.4% | 15.3% | -4.37% (active) | 15.3% | -34.8% (active) | 22.8% | 1.41% (active) | 38.2% |  | -17% (active) | 27.5% | 12.1% | 2.39% (active) | 13.4% | 15.8% |  | 
CCOC(=O)c1nnn(-c2ccccc2)c1C1=CN(C)CCC1 | 88.8% |  | 99.9% | 97.2% | 104% | 100% | 91.9% | 102% | 93.3% | 99.4% | 105% | 101% | 92.9% | 87.7% | 95.9% | 99.9% | 99.9 | 
CC(C)c1ccc(NC(=O)Cc2ccc(Nc3ncnc4cc(-c5cnn(CCN(C)C)c5)ccc34)cc2)cc1 | -49.1% [30 µM] (active) | -27.5% [30 µM] (active) |  | -30.6% [30 µM] (active) | -69.7% [30 µM] (active) | -89.6% [30 µM] (active) | -60.6% [30 µM] (active) | 52.4% [30 µM] | -37.1% [30 µM] (active) | -15.3% [30 µM] (active) | -85.4% [30 µM] (active) | -82.6% [30 µM] (active) | -49.1% [30 µM] (active) | -19.7% [30 µM] (active) | -79.6% [30 µM] (active) | -86.4% [30 µM] (active) |  | 
N=C(N)c1ccc(-c2ccc(-c3ccc(Cl)cc3Cl)o2)nc1 | 1.87% (active) | 1.36% (active) |  |  | 25.4% | -3.34% (active) | -15.2% (active) | 71.6% | 59.2% | 94.7% | -92.1% (active) | -68.7% (active) | -54.6% (active) | -75.5% (active) | -34.3% (active) | -35.5% (active) | 22.6 | 
O=C1CSC(c2ccccc2Cl)N1c1nnc(Cn2cnnc2)o1 (stereo not drawn) | -23.1% (active) |  | 63% | 49% | 74.7% | 44.1% | 82.3% | 8.38% (active) |  | 60.6% | -45.1% (active) | 39.4% | -8.09% (active) | 13.3% | 35.8% | 50.9% | 68.6 | 
CN(C)CCn1cc(-c2ccc3c(Nc4ccc(CC(=O)Nc5cccc(F)c5)cc4)ncnc3c2)cn1 | -20% [30 µM] (active) | -29.2% [30 µM] (active) | -91.8% [30 µM] (active) | -26.4% [30 µM] (active) | -65.3% [30 µM] (active) | -78% [30 µM] (active) | -48.7% [30 µM] (active) | 52.4% [30 µM] | -39.7% [30 µM] (active) | -9.36% [30 µM] (active) | -71.7% [30 µM] (active) |  | -56.9% [30 µM] (active) | -11.9% [30 µM] (active) | -91.5% [30 µM] (active) | -83.6% [30 µM] (active) |  | 
CN1C[C@@H](c2ccc(Cl)cc2)[C@]2(NC(=S)N(c3ccc(F)c(Cl)c3)C2=O)[C@@]12C(=O)NC1C=CC(Cl)=C[C@H]12 (stereo partly drawn) | 0.495% (active) |  | 52.8% | 80.7% | 41.9% | 48.5% | 77.6% | 42% | 21% | 21.6% | 56.8% | 62.2% | 18% | -49% (active) | 77.8% | 55% |  | 
Cc1nc(Nc2ccc(N)cc2)c2ccccc2n1 | 56.8% | 95.3% |  | 113% | 92.7% | 101% | 104% | 93.6% | 101% | 104% | 64.6% | 99% | 75.8% | 95.3% | 104% | 98.3% | 91.2 | 
OC(COc1cccc2ccccc12)CN1CCN(c2ccccc2)CC1 (stereo not drawn) | 130% | 100% | 102% | 93.7% | 122% | 105% | 107% | 98% | 86.2% | 95.3% | 88.2% | 102% | 96.4% | 86.9% |  | 95.3% |  | 
CN1CCN(C2=C(Cl)C(=O)c3ccccc3C2=O)CC1 | 24.3% | 67.1% |  | 102% | 60.7% |  | 27.8% | 69.8% | 80.8% |  | -75% (active) | 98.8% | 54.9% | 10.2% | 86.5% |  | 84 | 
CCCN1CCN(c2ccc3nc(-c4ccc5nc(-c6cc(OC)c(OC)c(OC)c6)[nH]c5c4)[nH]c3c2)CC1 | 34.6% | 75.5% |  |  | 101% | 76.9% | 54.1% | 100% | 65.9% | 83.2% | 55.1% | 75.7% | 23.8% | 55.1% | 94.2% | 77% |  | 
Cc1ccc(/C=C(\C#N)n2nnc3cc(Cl)c(Cl)cc32)cc1 | 17.3% | 14.8% | 13.3% |  | 12.2% | -35.2% (active) | 11.7% | -25.5% (active) |  | 7.89% (active) | -46.7% (active) | 16.3% | 6.58% (active) | 8.31% (active) | 13.6% | 0.682% (active) | 29.3 | 
Cc1[nH]c(-c2nc3ccccc3[nH]2)c(C)c1C(=O)NNc1ccc(Cl)cc1 | 88.6% |  | 101% |  | 88% | 98.4% | 92.7% | 96.3% | 85.1% | 105% | 97.8% | 99.6% | 87.6% | 94% | 108% | 95.5% | 88.2 | 
CCOc1cc(C2C(Cl)C(=O)N2n2cnnc2)ccc1O (stereo not drawn) |  | 95.5% | 106% | 82.4% | 104% | 96.4% | 88.7% | 100% |  | 93% | 96.2% | 97.2% | 97.5% | 93.3% | 99.7% | 99.1% | 98.2 | 103
CCOc1cc(N)ccc1C(=O)NCCCN(CC)CC |  | 118% | 93.9% | 110% | 96.5% | 105% | 99.1% | 94.2% | 101% | 98.8% | 106% | 101% | 96.4% | 98% | 95.9% | 106% | 109 | 95.9
CCO/C=N/C1=C(C#N)C(c2ccc(OC)cc2)c2c(c3ccccc3n(C)c2=O)O1 (stereo not drawn) |  | 104% | 100% | 99.9% | 101% | 114% | 107% | 108% | 101% | 117% | 107% |  | 94.8% | 102% | 106% | 103% | 98.8 | 102
